# Reference: PubChem BioAssay (NCATS)
# Records with an inconclusive call do not appear. Values without a mark were called inactive. Active and inactive are the calls of the source. Calls follow the shape of the dose curve; as a rule, active = well fitted inhibition curve with a large enough effect; inconclusive = small, poorly fitted or top-dose-only effect; inactive = no such curve, though single readings can be large or run the other way.
# Assay: Primary qHTS for inhibitors of nuclear receptor binding SET domain protein 2 (NSD2) in an RCH-ACV wild type WT cells (2C) (AID 1645877); also: nearly all actives have a fitted effect of over 70% in size
# Conditions: RCH-ACV (leukaemia line) NSD2 WT (2C) viability, CellTiter-Glo, 72 h; series mostly up to 44.9 µM; activity change, negative = cell killing: at the top concentration
# % is scaled to controls: 0 for no effect and ±100 for the full control effect; potency is read from the fitted curve at half-maximal effect.
SMILES,outcome,"activity change, negative = cell killing",Potency
C=C1C(O)CC2C(C(=O)O)=COC(O[C@@H]3O[C@H](COC(=O)/C=C/c4ccc(O)cc4)[C@@H](O)[C@H](O)[C@H]3O)C12 (stereo partly drawn),inactive [at 17.3 µM],,
CC1(O)CC(O)C2(O)C=COC(O[C@@H]3O[C@H](CO)[C@@H](O)[C@H](O)[C@H]3O)C12 (stereo partly drawn),,-1.17%,
CC(=O)OC1C[C@@]2(C)[C@@H](CC[C@@H](C)[C@]23Cc2c(O)cc4c(c2O3)CNC4=O)C(C)(C)[C@@H]1O (stereo partly drawn),,-24.3% [at 17.3 µM],
O=C(CCc1nnc2n(Cc3ccc(Cl)cc3)c(=O)c3ccccc3n12)NCCC1=CCCCC1,,-30.4%,
C[C@@H]1O[C@@H](O[C@H]2[C@H](O[C@H]3CC[C@@]4(C)C(CC[C@]5(C)C4C=C[C@]46OC[C@@]7(CCC(C)(C)C[C@H]74)[C@@H](O)C[C@]65C)[C@]3(C)CO)O[C@H](CO)[C@@H](O)[C@@H]2O[C@@H]2O[C@H](CO)[C@@H](O[C@@H]3O[C@@H](C)[C@H](O)[C@@H](O)[C@H]3O)[C@H](O)[C@H]2O)[C@H](O)[C@H](O)[C@H]1O (stereo partly drawn),,,3.88 µM (active)
Cn1c2ccc(F)cc2c2c(C(=O)N3CCCC3)cn(-c3ccccc3)c(=O)c21,inactive,,
CC[C@H]1OC(=O)[C@H](C)[C@@H](O[C@H]2C[C@@](C)(OC)[C@@H](O)[C@H](C)O2)[C@H](C)[C@@H](O[C@@H]2O[C@H](C)C[C@H](N(C)C)[C@H]2O)[C@](C)(O)C[C@@H](C)C(=O)[C@H](C)[C@H]2OC(=O)O[C@@]21C,inactive,,
C#CCN(Cc1cc2c(=O)n(C)c(CN3CCN(C)CC3)nc2cc1Cl)c1ccc(C(=O)NCc2cccnc2)cc1,,-95.7%,
